Experimental data as given in article PMC10726135, “HNF4α isoforms regulate the circadian balance between carbohydrate and lipid metabolism in the liver”.
The full ranking holds about 18,000 sequences; the median of “log2 normalized intensity” is about 0.39, and the highest 2% start at about 6.6. The entries come from a sample that favours the highest values as a whole.

Target: T1, HNF4alpha2 (COS-7 nuclear extract) (Homo sapiens, UniProt P41235 1-474)
T1 sequence: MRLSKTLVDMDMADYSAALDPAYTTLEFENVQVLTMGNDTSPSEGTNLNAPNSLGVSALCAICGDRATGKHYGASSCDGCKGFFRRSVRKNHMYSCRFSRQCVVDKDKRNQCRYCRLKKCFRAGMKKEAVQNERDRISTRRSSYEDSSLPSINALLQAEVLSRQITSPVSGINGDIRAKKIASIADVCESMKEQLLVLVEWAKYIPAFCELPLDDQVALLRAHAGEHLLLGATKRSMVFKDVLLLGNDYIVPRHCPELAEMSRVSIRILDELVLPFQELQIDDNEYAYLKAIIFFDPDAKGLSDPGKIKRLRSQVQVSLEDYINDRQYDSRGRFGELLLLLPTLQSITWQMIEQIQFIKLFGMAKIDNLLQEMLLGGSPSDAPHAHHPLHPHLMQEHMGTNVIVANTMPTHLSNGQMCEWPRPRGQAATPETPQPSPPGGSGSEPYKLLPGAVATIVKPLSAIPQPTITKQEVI
Assay: protein-binding microarray; COS-7 nuclear extract on double-stranded Agilent 4x180k PBM; binding buffer, salt, pH and temperature not given in the material; high values mean tight binding
Conditions: chain copies: 2; label: 3' end of strand 1 on the slide; dsDNA, one strand shown
In short: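 A custom Agilent SurePrint G3 4x180k array, spotted in quadruplicate with ~44,000 test sequences as ~60-nt oligonucleotides made double-stranded, was incubated with nuclear extracts. The extracts came from COS-7 cells transiently transfected by CaPO4 with a human HNF4α isoform expression vector. Bound HNF4α was imaged on an Agilent G2565CA scanner at 2-µm resolution, and the binding signal was taken as Agilent software's background-corrected, normalized gProcessedSignal.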

| Sequence | binding signal |
| --- | --- |
| AATCAACCTTTGATCGTTTGCATGCAGGGCGCCTAGGGAGATTAGAGTATCGGTCGA | 3.25 log2 normalized intensity |
| TCATCCGCATCTGAAGATAAGAGAAGTTGCGCCTAGGGAGATTAGAGTATCGGTCGA | -0.83 log2 normalized intensity |
| CCACTGGAGTCTTGTTTGTCAAGTTTGGTAGCCTAGGGAGATTAGAGTATCGGTCGA | 1.81 log2 normalized intensity |
| AGAAATGTTATCTCAGTAGACTAACGTATGGCCTAGGGAGATTAGAGTATCGGTCGA | 0.476 log2 normalized intensity |
| TGCACTTTGACCGCTCATTTGATCCTCACAGCCTAGGGAGATTAGAGTATCGGTCGA | 3.87 log2 normalized intensity |
| GAAGATCGCAGACTTTGGACTCTGCAAGGAGCCTAGGGAGATTAGAGTATCGGTCGA | 5.8 log2 normalized intensity |
| ATGTTGGGCAACTACCTCAAAGTTTTGTTAGCCTAGGGAGATTAGAGTATCGGTCGA | 0.0615 log2 normalized intensity |
| CATCCTCATTGCCTCTGGGCTTTGATGGACGCCTAGGGAGATTAGAGTATCGGTCGA | 1.64 log2 normalized intensity |
| TGCTTCTTGGCCTCTTTGTTTACACTGTGAGCCTAGGGAGATTAGAGTATCGGTCGA | 1.53 log2 normalized intensity |
| CTTGTCCTTGACCCTTCCTCCCATTTGCTGGCCTAGGGAGATTAGAGTATCGGTCGA | 2.29 log2 normalized intensity |
| TGACAACTGAATGTGACCTTTTGGACCACAGCCTAGGGAGATTAGAGTATCGGTCGA | 6.82 log2 normalized intensity |
| CCATATCACATTTTAAGGTCTGGCATTCTTGCCTAGGGAGATTAGAGTATCGGTCGA | 1.37 log2 normalized intensity |
| AGCAAAGGTCATCCTGGGCTACCGATATGAGCCTAGGGAGATTAGAGTATCGGTCGA | 0.737 log2 normalized intensity |
| CCTCTGCACCCCACCAAGGACTGGACCACCGCCTAGGGAGATTAGAGTATCGGTCGA | 2.34 log2 normalized intensity |
| CCTTTGGTGCCTCTTTTTTCTTGTTGACTTGCCTAGGGAGATTAGAGTATCGGTCGA | 2.44 log2 normalized intensity |
| CTTTGTAGCACTTTGGACCTCCACTTTGGAGCCTAGGGAGATTAGAGTATCGGTCGA | 3.1 log2 normalized intensity |
| CTGGCAGCACCTGAAGAATTTGGACTTTGCGCCTAGGGAGATTAGAGTATCGGTCGA | 7.7 log2 normalized intensity |
| ATCTCCAGATAAGACTTTGGACTTTGGACCGCCTAGGGAGATTAGAGTATCGGTCGA | 11.6 log2 normalized intensity |
| CTTGTCCAACTCCCCTCCCAAGGCAGCAATGCCTAGGGAGATTAGAGTATCGGTCGA | 4 log2 normalized intensity |

| Sequence | binding signal |
| --- | --- |
| GCCAGCCAGGGCCACCCATCAGTGGACTTTGCCTAGGGAGATTAGAGTATCGGTCGA | 6.63 log2 normalized intensity |
| CTGCCCTTCTGACCTCCCAGGGATACTGTGGCCTAGGGAGATTAGAGTATCGGTCGA | 2.47 log2 normalized intensity |
| GTAGAGACCTGTCTTCCTGGTGACCTTTGTGCCTAGGGAGATTAGAGTATCGGTCGA | 7.11 log2 normalized intensity |
| CTCATTCTTGGAATGCATTGCAAGTCGTATGCCTAGGGAGATTAGAGTATCGGTCGA | 1.17 log2 normalized intensity |
| TCTTTGATTAGGAAAGGGAACTCCCTGACCGCCTAGGGAGATTAGAGTATCGGTCGA | -0.639 log2 normalized intensity |
| CTCCAGGGCACTGCCCTTTGGAACCTGCCCGCCTAGGGAGATTAGAGTATCGGTCGA | 5.54 log2 normalized intensity |
| AGCAGTCCCTTCCCCCCTCCTCATTGAGAGGCCTAGGGAGATTAGAGTATCGGTCGA | 4.37 log2 normalized intensity |
| CCCATCGACCTTTGCTCCCGACTCTGAGGCGCCTAGGGAGATTAGAGTATCGGTCGA | 5.07 log2 normalized intensity |
| TCTTTGTTCAGAGGGCATGTTGAGTGGAATGCCTAGGGAGATTAGAGTATCGGTCGA | 2.13 log2 normalized intensity |
| GGTATGTTAGATTAGTGTGCAGCTTTGTGTGCCTAGGGAGATTAGAGTATCGGTCGA | 2.1 log2 normalized intensity |
| TTTTCCTTGGCTGTGCTGCCCTTTGCCCTTGCCTAGGGAGATTAGAGTATCGGTCGA | 7.6 log2 normalized intensity |
| CCCTCTGAGTGTTTGACCTTTCACCCAGAAGCCTAGGGAGATTAGAGTATCGGTCGA | 6.42 log2 normalized intensity |
| GATATTTAACCTTTGATCTGTAAGCTCTCTGCCTAGGGAGATTAGAGTATCGGTCGA | 4.61 log2 normalized intensity |
| AAGAGTCAAAGGGCAAAGGAATAAAATAGCGCCTAGGGAGATTAGAGTATCGGTCGA | -0.272 log2 normalized intensity |
| TTGTTCAATAAGCAATACATTGAACTTTGAGCCTAGGGAGATTAGAGTATCGGTCGA | 7.41 log2 normalized intensity |
| GACATTCCTTCAGCGTGAACTTTGACATGAGCCTAGGGAGATTAGAGTATCGGTCGA | 5.5 log2 normalized intensity |
| GGGCCCTGACCTCAAGTGACCTTTGACCTCGCCTAGGGAGATTAGAGTATCGGTCGA | 12.1 log2 normalized intensity |
| TCCCACTAGGTGGCGCTGTTGACCTTGAAAGCCTAGGGAGATTAGAGTATCGGTCGA | 3.09 log2 normalized intensity |
| GCTTATGCATGGGAGATCTTCAGTAAGAGGGCCTAGGGAGATTAGAGTATCGGTCGA | -0.283 log2 normalized intensity |

| Sequence | binding signal |
| --- | --- |
| GTCCTTGATAAGCAAGATGACTTTGGTCTAGCCTAGGGAGATTAGAGTATCGGTCGA | 1.78 log2 normalized intensity |
| GGAATGTCTGACCAACCTGTCCAAAGGTCAGCCTAGGGAGATTAGAGTATCGGTCGA | 7.66 log2 normalized intensity |
| TCTGACCTCTTTCAAGCCTGAACAAACATGGCCTAGGGAGATTAGAGTATCGGTCGA | 0.93 log2 normalized intensity |
| ACTTTGGACCTTTGTGTGTGTGTGTGTGTGGCCTAGGGAGATTAGAGTATCGGTCGA | 3.6 log2 normalized intensity |
| TAGCTTTAGCCGGACTTTGTCCTTTGATTTGCCTAGGGAGATTAGAGTATCGGTCGA | 6.43 log2 normalized intensity |
| CTGGCTTTCATTCCACTGACTTGCAACCTTGCCTAGGGAGATTAGAGTATCGGTCGA | 0.803 log2 normalized intensity |
| TGAGTATCCAAAGGTCAGTGACAAATGTCAGCCTAGGGAGATTAGAGTATCGGTCGA | 3.65 log2 normalized intensity |
| CGGTCAGCTGCTTGACTTAGTACATGGCCTGCCTAGGGAGATTAGAGTATCGGTCGA | 0.557 log2 normalized intensity |
| AAGTTCAAGTAGATAAAATCAAACAGATGTGCCTAGGGAGATTAGAGTATCGGTCGA | 1.02 log2 normalized intensity |
| CTTTGGACTTTCAAAAGTTAAGGTCAAGACGCCTAGGGAGATTAGAGTATCGGTCGA | 1.94 log2 normalized intensity |
| ATCCTTCTTGACCAGGCAAGCTTGACCTTTGCCTAGGGAGATTAGAGTATCGGTCGA | 7.07 log2 normalized intensity |
| AAGGTCAGGATCTCAGCCGCGCGGCTTCAGGCCTAGGGAGATTAGAGTATCGGTCGA | -0.906 log2 normalized intensity |
| AAGAGACTTTGCCCTTTTTTTCTCTCCCCTGCCTAGGGAGATTAGAGTATCGGTCGA | 3.42 log2 normalized intensity |
| TCAGATATCTGAATGTACCTTTGAAACCTAGCCTAGGGAGATTAGAGTATCGGTCGA | 2.87 log2 normalized intensity |
| CTGCCCTTTGGAACCTGCCCTCTGTCCCATGCCTAGGGAGATTAGAGTATCGGTCGA | 4.15 log2 normalized intensity |
| CAATAAGGACTTTGGACCGTCTTGTGGATCGCCTAGGGAGATTAGAGTATCGGTCGA | 5.92 log2 normalized intensity |
| CGACCCCTCGAGGCAACCTTTGACCTGGTAGCCTAGGGAGATTAGAGTATCGGTCGA | 7.48 log2 normalized intensity |
| TCCAGATCAAGGATTTTTTCTTGGACTTTGGCCTAGGGAGATTAGAGTATCGGTCGA | 5.42 log2 normalized intensity |
